In PubChem BioAssay (Tox21):
Inconclusive results are not listed. A call without a number means that no potency is given here. Calls of active or inactive are those of the source. The call rests on the fitted dose curve.

Assay: p53 small molecule agonists, cell-based qHTS assay with rat liver microsomes: qHTS cell viability counter screen (AID 1963580); further: nearly all actives have a fitted effect of over 45% in size
Conditions: p53RE-bla HCT-116 + rat microsomes, ATP viability, 16 h; series mostly up to 66 µM
Description: National Center for Advancing Translational Sciences [NCATS]
Division of Preclinical Innovation [DPI]
U.S. Environmental Protection Agency [EPA]
National Institutes of Environmental Health Sciences [NIEHS]
National Toxicology Program [NTP]
U.S. Food and Drug Administration [FDA]
p53, a tumor suppressor protein, is activated following cellular insult, including DNA damage and other cellular stresses. The activation of p53 regulates cell fate by inducing DNA repair, cell cycle arrest, apoptosis, or cellular senescence. The activation of p53, therefore, is a good indicator of DNA damage and other cellular stresses. The CellSensor p53RE-bla HCT-116 cell line contains a stably integrated beta-lactamase reporter gene under control of the p53 response elements. The activation of the reporter gene under culture conditions can be detected by fluorescence intensity. This cell line was used to screen the Tox21 10K compound library in the condition of presence of rat liver microsomes and to identify agonists that activate the p53 signaling pathway after in vitro metabolic activation (Ooka et al., Archive of Toxicology 96:1975-1987, 2022). The cytotoxicity of the Tox21 compound library against the p53 RE-bla HCT-116 cell line was tested in parallel by measuring the intra cellular ATP content in the same wells.
Tox21 Assay Protocol Summary:
The p53RE-bla cells were dispensed at 4,000cells/3ul/well in 1536-well black-clear bottom plates. After the assay plates were incubated at 37 C, 5% CO2 incubator for 5 hours, 23 nL of compounds dissolved in DMSO, positive controls or DMSO only was transferred to the assay plate. Following compound addition, 3 uL of rat liver microsomes (Molecular Toxicology, Boone, NC) at final concentration of 0.5 mg/mL and 1uL of B-Nicotinamide adenine dinucleotide 2'-phosphate (NADPH) at final concentration of 0.5 mg/mL were transferred to the assay plate. The plates were incubated at 37 C for 16 hours. 1 uL of LiveBLAzer detection mixture was added to each well and the plates were incubated at room temperature in the dark for 2 h. Fluorescence intensity at 460 and 530 nm emission and 405 nm excitation were measured by an Envision plate reader. For cell viability readout that measures cytotoxicity, 4 ul/well of CellTiter-Glo reagent was added into the assay plates using a Flying Reagent Dispenser. After 30 min incubation at room temperature, the luminescence intensity in the plates was measured using a ViewLux plate reader.

SMILES	Potency
Cc1ccc(N)cc1[N+](=O)[O-]	inactive
O=C1c2ccccc2C(=O)C1c1ccc2cc(S(=O)(=O)O)cc(S(=O)(=O)O)c2n1	inactive
CCCCCCCCCCCCCCCCCC(=O)OCC(CC)CCCC (stereo not given)	inactive
Cc1cccc(C)c1NC(=O)CN1CCCCCC1	inactive
CO[C@@]1(NC(=O)CSC[C@@H](N)C(=O)O)C(=O)N2C(C(=O)O)=C(CSc3nnnn3C)CS[C@@H]21	inactive
COc1ccc(COC(C)=O)cc1	inactive
CNCCO	inactive
Cc1onc(-c2ccccc2)c1C(=O)Cl	inactive
Nc1cc(=O)[nH]c(N)n1	inactive
CC1(C)[C@H]2CC[C@](C)(C2)[C@H]1O	inactive
OC[C@H]1O[C@@H]2O[C@H]3[C@H](O)[C@@H](O)[C@@H](O[C@H]4[C@H](O)[C@@H](O)[C@@H](O[C@H]5[C@H](O)[C@@H](O)[C@@H](O[C@H]6[C@H](O)[C@@H](O)[C@@H](O[C@H]7[C@H](O)[C@@H](O)[C@@H](O[C@H]8[C@H](O)[C@@H](O)[C@@H](O[C@H]1[C@H](O)[C@H]2O)O[C@@H]8CO)O[C@@H]7CO)O[C@@H]6CO)O[C@@H]5CO)O[C@@H]4CO)O[C@@H]3CO	inactive
CC(C)(C)c1ccc(CCC=O)cc1	inactive
COc1cccc(OC)c1O	inactive
c1ccc2ncccc2c1	inactive
CCCCc1ccc(Cl)cc1	inactive
O=C(O)c1cc2ccccc2nc1C(=O)O	inactive
CSc1nnc(C(C)(C)C)c(=O)[nH]1	inactive
CC(=O)OCC(=O)[C@@]1(O)CC[C@H]2[C@@H]3CCC4=CC(=O)C=C[C@]4(C)[C@H]3[C@@H](O)C[C@@]21C	inactive
O=C(O)c1ccco1	inactive
O=c1[nH]c2ccccc2c(=O)n1CCCl	inactive

SMILES	Potency
CC(O)CNCC(C)O (stereo not given)	inactive
COc1cc(C(=O)NCc2ccc(OCCN(C)C)cc2)cc(OC)c1OC	inactive
OC/C=C/CO	inactive
CCOc1ccc(N)c([N+](=O)[O-])c1	inactive
COC(=O)C1=C(C)NC(C)=C(C(=O)OCC(C)C)C1c1ccccc1[N+](=O)[O-] (stereo not given)	inactive
CCCCCCCCCOCC1CO1 (stereo not given)	inactive
N#CCN(CC#N)CCN(CC#N)CC#N	inactive
CNCCS(=O)(=O)O	inactive
NCCNCCNCCNCCN	inactive
CCCCCCC1(C)CCC(=O)O1 (stereo not given)	inactive
C[CH2][Ge]([Cl])([CH2]C)[CH2]C	inactive
CCN(CC)c1ccc(C(=O)c2ccccc2C(=O)O)c(O)c1	inactive
Cc1ccc(C(C)(C)O)cc1	inactive
CCOC(OCC)OCC	inactive
CC1CC(OC(=O)c2ccccc2O)CC(C)(C)C1 (stereo not given)	inactive
CC[C@H]1CN2CCc3cc(OC)c(OC)cc3[C@@H]2C[C@@H]1C[C@H]1NCCc2cc(OC)c(OC)cc21	inactive
CC(=O)CC(=O)Nc1ccc2[nH]c(=O)[nH]c2c1	inactive
CCCCCCCCCCC	inactive
O=CC1CC=CCC1 (stereo not given)	inactive
CC1=CC[C@@]23C[C@@H]1C(C)(C)[C@@H]2CC[C@H]3C	inactive
